From PubChem BioAssay
TGFb SMAD3 inh – TGF-b pathway inhibition; HepG2 CAGA-GFP TGF-b/SMAD3 reporter, GFP fluorescence, 18 h; TGF-beta stimulated, 500 pg/mL final; Potency, µM (doses to about 46.1 µM), inactives show top-dose activity, negative = inhibition, actives largely listed as inhibitors; 410,000 tested, 1.2% active; also: % is scaled to controls: 0 for no effect and ±100 for the full control effect; nearly all actives have a fitted effect of over 65% in size
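Read-out: total well GFP (ex488/em500-530) summed from mean per-cell fluorescence. Cells: HEPG2 CAGA-GFP, 1% FBS DMEM, 18 h at 37 degrees C with 500 pg/mL final TGF-beta. Unstimulated wells served as the full-inhibition control; stimulated DMSO wells = 0%.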
HepG2 tox – counter-screen for TGF-b inhibitors: cytotoxicity in HepG2 cells | HepG2 CAGA-GFP viability, ATP luminescence, 18 h | Potency, µM (titrated, usually from 46.1 µM), inactives show at the top dose activity change, negative = cytotoxicity, actives largely listed as cytotoxic | 410,000 tested, 0.76% active
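HepG2 CAGA-GFP cells (1000/well, DMEM with 1% FBS) received compound, then TGF-beta at 500 pg/mL final, and were incubated 18 hours at 37 degrees C. Viability was read by CellTiter-Glo luminescence. Media-only wells were set as complete cell-killing and DMSO as no toxicity.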
TDP1 cell CPT – growth inhibition of DT40 Tdp1-/-;hTDP1 cells with camptothecin (screen for TDP1 inhibitors). AID 686979. 420,000 tested, 12% active. Potency, µM (highest dose often 46.2 µM), for the others: top-dose activity change, negative = growth inhibition, actives largely listed as inhibitors. chicken DT40 Tdp1-/-;hTDP1 cells + 20 nM CPT, ATP luminescence, 48 h; also: % is scaled to controls: 0 for no effect and ±100 for the full control effect; nearly all actives have a fitted effect of over 55% in size
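Chicken DT40 Tdp1-/- cells complemented with human TDP1, 400 cells/well, exposed to compounds plus 20 nM camptothecin for at least 48 h at 37 C; viability read as ATP content by CellTiter-Glo luminescence.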
ATXN2 expr inh – reduces ATXN2 reporter expression in HEK-293 cells | HEK-293 ATXN2-luciferase reporter, luminescence, 24 h | Potency, µM (highest dose often 57 µM), inactives show at the top dose activity change, negative = inhibition, hits mostly inhibitors | 360,000 tested, 0.72% active; also: % is scaled to controls: 0 for no effect and ±100 for the full control effect; nearly all actives have a fitted effect of over 55% in size
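ATXN2-luciferase reporter cells (luciferase flanked by upstream and downstream ATXN2 gene portions) were treated 24 h at 37 °C with compounds at up to 57 uM. SteadyGlo luminescence gave expression; GF-AFC fluorescence gave viability.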
TDP1 cell noCPT – qHTS for Inhibitors of human tyrosyl-DNA phosphodiesterase 1 (TDP1): qHTS in cells in absence of CPT. 420,000 tested, 15% active. Potency, µM (titrated, usually from 46.2 µM), without a hit: at the top dose activity change, negative = growth inhibition, hits mostly inhibitors. DT40 Tdp1-/- hTDP1 cells, no CPT, ATP luminescence, 48 h. AID 686978, 2013; also: % is scaled to controls: 0 for no effect and ±100 for the full control effect; nearly all actives have a fitted effect of over 55% in size
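Stably hTDP1-transfected Tdp1-null chicken DT40 cells were treated with library compounds minus camptothecin and grown for at least 48 hr at 37 °C, after which cellular ATP was quantified by luminescence.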
ATXN viability – viability counter-screen for ATXN expression inhibitors; S2 cells (HEK-293 line with an ATXN2-luciferase reporter) viability, CellTiter-Fluor protease fluorescence, 24 h; Potency, µM (doses to about 56.7 µM), usual class: cytotoxic; 400,000 tested, 0.49% active; also: nearly all actives have a fitted effect of over 40% in size
* hit, by the source's call; i = inactive; ? = inconclusive; / = no result shown; ! = a repeat was not active. Shown are actives, neighbours in structure and some others; about 17% of the full set was active somewhere. Calls follow the shape of the dose curve; as a rule, active = well fitted curve in the direction sought with a large enough effect; inconclusive = small, poorly fitted or top-dose-only effect, or another doubt; inactive = no such curve, though single readings can be large; an effect the other way counts as inactive or inconclusive. Potency is read from the fitted curve at half-maximal effect.

SMILES	TGFb SMAD3 inh	HepG2 tox	TDP1 cell CPT	ATXN2 expr inh	TDP1 cell noCPT	ATXN viability
COc1cccc(CC(=O)Nc2ccc3nc(C)sc3c2)c1	0%	4%	?	9%	13µM*	i
CCOC(=O)c1sc(=S)n(C)c1NC(=O)c1cccc(Br)c1	?	-38%	21µM*	?	21µM*	i
COCCCn1c2nc3ccccc3nc2c2c(=O)n(-c3ccccc3OC)cnc21	-18%	-3%	?	-3%	-29%	i
Cc1cc(NC(=O)CCc2nc3cccnc3n2Cc2cccs2)ccc1Br	?	-28%	16µM*	?	21µM*	?
CC(C)c1c(C(=O)N/N=C/c2ccc(C(F)(F)F)cc2)nnn1-c1nonc1N	?	-17%	15µM*	-15%	13µM*	i
COc1ccc(CCNc2nc(SCc3cccc(F)c3)nc3ccccc23)cc1OC	0%	-16%	16µM*	/	?	/
CCn1cc(C(=O)O)c(=O)c2cc(F)c(N3CCN(C(=S)NC(=O)c4c(OC)cccc4OC)CC3)cc21	10%	16%	18µM*	2%	26µM*	i
O=C1CC(=O)OC(c2ccc([N+](=O)[O-])cc2)O1	?	-57%	3.3µM*	/	2.3µM*	?
Cc1ccc(C(C)C)c(OCC(O)CN2CCN(c3ccccc3F)CC2)c1 (stereo not given)	16µM*	-54%	?	/	?	/
O=C1[C@@H]2Cc3c([nH]c4ccccc34)C(c3cccc([N+](=O)[O-])c3)N2C(=O)CN1CCCO (stereo not given in full)	14%	5%	-21%	3%	-5%	i
O=C(O)CN1CCN(Cc2ccc(Cl)cc2)C1=O	18%	11%	-17%	7%	4%	i
CCCCC[C@H](O)/C=C/[C@H]1[C@H](O)CC(=O)[C@@H]1CCCCCCC(=O)O	/	/	?	/	?	i
Cc1ccc(C(O)c2ncc(-c3ccccc3C(F)(F)F)[nH]2)cc1F (stereo not given)	-19%	-8%	?	-11%	?	i
CCOc1ncccc1C(=O)NCc1cccc(OC)c1	-29%	-11%	?	19%	-25%	i
COC(=O)[C@@]12C[C@@H](CC(=O)NCc3ccccc3)C(=O)N(Cc3cccc4ccccc34)C1=CCC(C)(C)C2	/	/	?	/	18µM*	/
COc1cc(N2C(=O)C=CC2=O)c(OC)cc1Cl	11µM*	-91%	1.8µM*	?	1.3µM*	20µM*
O=C(NC1CCCCC1)c1ccc(Cn2c(SCc3ccccc3F)nc3cccnc32)cc1	?	-52%	?	/	16µM*	/
COc1cccc(C(=O)NCC2CCCN(C(=O)Cc3cccc(C)c3)C2)c1OC (stereo not given)	3%	-19%	?	/	?	i
Cc1ccc(CNC(=O)CN2N=C(c3ccccc3)CCC2=O)cc1	-1%	2%	-21%	4%	-18%	i
CCCC(C(=O)N(C)CC(=O)Nc1ccc(N2CCOCC2)cc1)c1ccccc1 (stereo not given)	4%	-8%	-11%	14%	-15%	i
COc1ccc(Cl)cc1C1=NOC2(CCC2)C(=O)N1Cc1ccc(NC(C)=O)cc1	-15%	-5%	?	11%	?	i
CCOc1ccc(NC(=O)c2sc3nc4c(c(-c5ccccc5)c3c2N)C(=O)CC(C)(C)C4)cc1	-5%	-2%	?	10%	-19%	i
CCCCN1CN(Cc2ccccc2)CNC1=S	3%	2%	18µM*	2%	?	i
O=C1NC[C@H](Cc2ccccc2)N(C[C@@H]2CCCN2C[C@H](Cc2ccccc2)N2C[C@H](Cc3ccccc3)N(CC3CCCCC3)C(=O)C2=O)C1=O	18µM*	-55%	16µM*	?	23µM*	/
COc1ccccc1N1CCN(C(=O)C(C)N(c2ccc(C)c(C)c2)S(C)(=O)=O)CC1 (stereo not given)	-6%	-14%	15µM*	-10%	?	i
SMILES	TGFb SMAD3 inh	HepG2 tox	TDP1 cell CPT	ATXN2 expr inh	TDP1 cell noCPT	ATXN viability
CC1Cc2cc(S(=O)(=O)N3CCC(C(=O)NCc4ccco4)CC3)ccc2N1C(=O)C1CCC1 (stereo not given)	-19%	-18%	?	-22%	23µM*	i
CCc1c(CN2CCN(c3ccccc3F)CC2)csc1C	-30%	-33%	?	/	21µM*	/
O=C(COCc1cc(-c2cccs2)on1)NCc1cccc(Cl)c1	?	-22%	-25%	/	-24%	/
CC1C(=O)N(Cc2cn(CC3CCCCC3)nn2)CCS(=O)(=O)N1Cc1ccc(-c2ccc(Cl)c(Cl)c2)cc1 (stereo not given)	?	-26%	10µM*	-27%	9.2µM*	?
Cc1c(CCC(=O)N[C@@H](CC(C)C)C(=O)O)c(=O)oc2cc3oc4c(c3cc12)CCCC4	-6%	-2%	-3%	/	-19%	i
COc1cccc(CNC(=O)c2sc3nc(C)cc(C)c3c2-n2cccc2)c1OC	?	-20%	23µM*	4%	?	i
O=C(CSc1nc2ccccc2s1)N/N=C/c1ccc(C(=O)O)cc1	-34%	-38%	-9%	/	?	i
COc1ccc(-c2c[n+](CC(=O)c3cccs3)c3n2CCC3)cc1	19%	-15%	26µM*	-25%	16µM*	i
O=C1Nc2ccc(I)cc2C1=Cc1cc(Br)c(O)c(Br)c1	4%	8%	10µM*	-4%	11µM*	/
COc1cccc(CN(C)C(=O)c2cccc(NC(=O)CC3SC(N4CCCCC4)=NC3=O)c2)c1OC (stereo not given)	-18%	-28%	?	-23%	18µM*	i
O=C(Nc1cc(F)ccc1F)C1CCCN(c2ncnc3c2nc2n3CCCCC2)C1 (stereo not given)	-25%	-27%	15µM*	/	13µM*	?
COc1cc(-c2nnc(-c3cc(OC)c(OC)c(OC)c3)o2)cc(OC)c1OC	10%	12%	1.8µM*	0%	2.1µM*	?
CCSc1ncc(Cl)c(C(=O)Nc2sc3c(c2C(=O)OC)CCCC3)n1	13%	1%	0%	/	-8%	/
CC(=NN=C(C)c1ccc(O)cc1)c1ccc(O)cc1	0%	-10%	?	0%	16µM*	i
CN1C(=O)/C(=C/c2ccccc2OCc2cccc(F)c2)NC1=S	17%	-5%	-1%	-32%	-24%	i
O=C1NC(=S)SC1=Cc1ccc2c(c1)OCO2	-1%	10%	1%	-9%	-23%	?
COc1ccc(C2C=C(c3ccccc3)Nc3nc(NS(=O)(=O)c4ccc(C)cc4)nn32)cc1 (stereo not given)	48%	2%	-12%	7%	-19%	/
